Assay in all cases: DAPPL (digital affinity profiling via proximity ligation, sequencing); 10 mM Tris-HCl pH 7.5, 50 mM NaCl, 1 mM DTT, 4% glycerol, room temperature, 30 min; GST-TFs on glutathione beads, 16-mer random dsDNA library, 0.1% formaldehyde crosslink after washing; high values mean tight binding
Common to all, as to settings: protein: recombinant; tags: N-terminal GST; dsDNA, one strand shown

In experiment [1] the target is T1, ELK1 (Homo sapiens, UniProt P19419 1-428).
T1 sequence: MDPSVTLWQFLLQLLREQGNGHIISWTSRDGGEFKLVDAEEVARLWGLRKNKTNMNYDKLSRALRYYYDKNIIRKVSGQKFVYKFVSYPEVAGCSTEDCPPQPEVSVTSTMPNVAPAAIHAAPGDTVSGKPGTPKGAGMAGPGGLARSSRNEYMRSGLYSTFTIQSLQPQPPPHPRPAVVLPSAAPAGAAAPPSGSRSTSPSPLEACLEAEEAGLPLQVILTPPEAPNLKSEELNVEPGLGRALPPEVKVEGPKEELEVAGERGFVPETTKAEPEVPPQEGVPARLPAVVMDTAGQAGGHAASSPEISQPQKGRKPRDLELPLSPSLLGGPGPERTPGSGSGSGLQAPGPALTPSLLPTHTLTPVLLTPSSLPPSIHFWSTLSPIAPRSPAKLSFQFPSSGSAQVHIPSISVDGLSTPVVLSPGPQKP
An outline of the steps: (§1)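 Beads coated with glutathione captured GST-fused human transcription factors that had been expressed in yeast, and the factors were then given DNA barcodes and pooled with a tag-only sample. The pools were incubated with 200 nmole of a random double-stranded 16-mer DNA library in Tris/NaCl/DTT/glycerol buffer for 30 min at room temperature, washed, crosslinked with 0.1% formaldehyde and proximity-ligated with BsaI/T4 ligase at 37 °C for 1 h. PCR amplification and Illumina NextSeq500 sequencing came last. Binding signal is each hexamer's read frequency for a factor divided by its frequency for the tag-only sample.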

Experiment [2] concerns the target T2, GABPA (Homo sapiens, UniProt Q06546 1-454).
T2 sequence: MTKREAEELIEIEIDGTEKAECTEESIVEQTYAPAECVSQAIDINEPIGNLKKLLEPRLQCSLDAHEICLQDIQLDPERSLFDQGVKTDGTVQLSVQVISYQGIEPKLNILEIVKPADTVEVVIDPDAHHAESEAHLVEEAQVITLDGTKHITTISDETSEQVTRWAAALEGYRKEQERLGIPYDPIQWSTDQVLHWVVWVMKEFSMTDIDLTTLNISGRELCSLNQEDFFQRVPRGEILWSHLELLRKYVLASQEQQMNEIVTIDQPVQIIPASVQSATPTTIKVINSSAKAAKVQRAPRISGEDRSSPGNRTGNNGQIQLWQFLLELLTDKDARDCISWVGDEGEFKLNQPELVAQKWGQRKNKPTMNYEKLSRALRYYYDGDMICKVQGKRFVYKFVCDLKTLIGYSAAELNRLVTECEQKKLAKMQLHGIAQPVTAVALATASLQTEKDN
The procedure, abridged: as §1

Experiment [3] concerns the target T3, ERG (Homo sapiens, UniProt P11308 1-479).
T3 sequence: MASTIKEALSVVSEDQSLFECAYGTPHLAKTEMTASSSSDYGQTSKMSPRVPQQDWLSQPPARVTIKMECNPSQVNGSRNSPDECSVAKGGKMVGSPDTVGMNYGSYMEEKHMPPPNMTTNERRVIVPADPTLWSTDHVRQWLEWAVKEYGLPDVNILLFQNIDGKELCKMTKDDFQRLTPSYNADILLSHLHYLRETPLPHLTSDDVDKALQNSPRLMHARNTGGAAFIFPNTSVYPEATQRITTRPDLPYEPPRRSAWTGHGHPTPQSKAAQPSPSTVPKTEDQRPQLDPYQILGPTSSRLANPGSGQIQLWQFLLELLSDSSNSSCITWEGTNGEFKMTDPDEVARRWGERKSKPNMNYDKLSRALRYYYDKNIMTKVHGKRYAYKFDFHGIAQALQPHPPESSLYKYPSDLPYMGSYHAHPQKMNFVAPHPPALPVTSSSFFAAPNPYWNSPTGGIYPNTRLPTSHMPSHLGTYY
An outline of the steps:
as §1

For experiment [4], the target named is ELF1 (Homo sapiens, UniProt P32519 1-619). An outline of the steps:
as §1

Experiment [5] deals with T4, EHF (Homo sapiens, UniProt Q9NZC4 1-300).
T4 sequence: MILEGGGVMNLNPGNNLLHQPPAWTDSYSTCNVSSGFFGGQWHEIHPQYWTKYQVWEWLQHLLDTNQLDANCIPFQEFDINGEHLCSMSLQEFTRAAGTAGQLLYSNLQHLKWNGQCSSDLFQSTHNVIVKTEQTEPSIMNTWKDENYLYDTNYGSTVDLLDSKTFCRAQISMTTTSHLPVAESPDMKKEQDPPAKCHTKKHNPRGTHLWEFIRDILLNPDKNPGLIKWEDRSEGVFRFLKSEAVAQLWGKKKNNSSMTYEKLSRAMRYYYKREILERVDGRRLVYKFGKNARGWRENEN
An outline of the steps: as §1

Experiment [6] addresses SPI1 (Homo sapiens, UniProt P17947 1-270). An outline of the steps: as §1
The target of experiment [7] is SPIB (Homo sapiens, UniProt Q01892 1-262). The procedure, abridged:
as §1

Experiment [8] addresses T5, FEV (Homo sapiens, UniProt Q99581 1-238).
T5 sequence: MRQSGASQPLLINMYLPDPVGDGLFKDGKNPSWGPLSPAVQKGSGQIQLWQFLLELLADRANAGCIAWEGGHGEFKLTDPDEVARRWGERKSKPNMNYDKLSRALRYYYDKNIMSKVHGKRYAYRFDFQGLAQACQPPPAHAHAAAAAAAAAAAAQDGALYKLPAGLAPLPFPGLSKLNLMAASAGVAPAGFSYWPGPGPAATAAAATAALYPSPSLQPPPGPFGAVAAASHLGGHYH
The procedure, abridged: as §1

In experiment [9] the target is ETV5 (Homo sapiens, UniProt P41161 1-510). An outline of the steps:
as §1

Experiment [10] deals with ELF4 (Homo sapiens, UniProt Q99607 1-663). An outline of the steps: as §1
Experiment [11] deals with T6, ETV2 (Homo sapiens, UniProt O00321 1-342).
T6 sequence: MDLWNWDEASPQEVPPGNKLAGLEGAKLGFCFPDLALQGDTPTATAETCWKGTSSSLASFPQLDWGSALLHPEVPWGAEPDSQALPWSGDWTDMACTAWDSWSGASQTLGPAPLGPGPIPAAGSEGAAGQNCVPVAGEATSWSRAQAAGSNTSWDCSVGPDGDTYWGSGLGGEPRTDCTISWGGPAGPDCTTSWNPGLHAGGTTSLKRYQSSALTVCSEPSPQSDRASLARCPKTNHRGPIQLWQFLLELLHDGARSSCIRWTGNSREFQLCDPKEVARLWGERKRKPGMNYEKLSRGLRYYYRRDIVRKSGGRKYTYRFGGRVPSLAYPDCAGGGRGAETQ
The procedure, abridged: as §1

The target of experiment [12] is ETV1 (Homo sapiens, UniProt P50549 1-477). The procedure, abridged:
as §1

Experiment [13] deals with T7, ERF (Homo sapiens, UniProt P50548 1-548).
T7 sequence: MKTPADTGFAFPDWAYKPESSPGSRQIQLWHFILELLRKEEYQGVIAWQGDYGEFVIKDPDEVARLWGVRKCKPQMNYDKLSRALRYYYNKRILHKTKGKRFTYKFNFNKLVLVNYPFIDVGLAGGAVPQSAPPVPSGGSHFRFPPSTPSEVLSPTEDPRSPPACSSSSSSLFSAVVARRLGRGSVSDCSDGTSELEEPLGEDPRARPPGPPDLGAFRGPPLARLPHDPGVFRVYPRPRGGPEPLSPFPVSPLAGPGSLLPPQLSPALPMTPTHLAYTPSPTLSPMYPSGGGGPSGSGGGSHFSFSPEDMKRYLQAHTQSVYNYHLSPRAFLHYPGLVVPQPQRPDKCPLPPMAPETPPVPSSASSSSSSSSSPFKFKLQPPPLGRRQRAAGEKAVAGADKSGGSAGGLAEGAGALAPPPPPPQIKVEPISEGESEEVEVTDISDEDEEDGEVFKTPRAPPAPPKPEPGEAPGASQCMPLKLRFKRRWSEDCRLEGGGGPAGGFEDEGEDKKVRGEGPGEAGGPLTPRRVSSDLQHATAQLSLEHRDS
An outline of the steps: as §1

Experiment [14] has as its target T8, ETV3L (Homo sapiens, UniProt Q6ZN32 1-361).
T8 sequence: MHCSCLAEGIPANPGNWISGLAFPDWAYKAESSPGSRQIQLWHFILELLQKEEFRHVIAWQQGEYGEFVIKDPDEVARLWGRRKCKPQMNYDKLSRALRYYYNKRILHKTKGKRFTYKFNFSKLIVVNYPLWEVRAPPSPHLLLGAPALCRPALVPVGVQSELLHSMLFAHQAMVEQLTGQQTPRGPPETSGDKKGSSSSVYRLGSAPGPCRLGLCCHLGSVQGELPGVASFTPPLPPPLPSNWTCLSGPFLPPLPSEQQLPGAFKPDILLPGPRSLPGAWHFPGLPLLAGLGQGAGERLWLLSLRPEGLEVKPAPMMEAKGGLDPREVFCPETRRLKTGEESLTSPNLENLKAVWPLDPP
The procedure, abridged:
as §1

Experiment [15] has as its target T9, ETS2 (Homo sapiens, UniProt P15036 1-469).
T9 sequence: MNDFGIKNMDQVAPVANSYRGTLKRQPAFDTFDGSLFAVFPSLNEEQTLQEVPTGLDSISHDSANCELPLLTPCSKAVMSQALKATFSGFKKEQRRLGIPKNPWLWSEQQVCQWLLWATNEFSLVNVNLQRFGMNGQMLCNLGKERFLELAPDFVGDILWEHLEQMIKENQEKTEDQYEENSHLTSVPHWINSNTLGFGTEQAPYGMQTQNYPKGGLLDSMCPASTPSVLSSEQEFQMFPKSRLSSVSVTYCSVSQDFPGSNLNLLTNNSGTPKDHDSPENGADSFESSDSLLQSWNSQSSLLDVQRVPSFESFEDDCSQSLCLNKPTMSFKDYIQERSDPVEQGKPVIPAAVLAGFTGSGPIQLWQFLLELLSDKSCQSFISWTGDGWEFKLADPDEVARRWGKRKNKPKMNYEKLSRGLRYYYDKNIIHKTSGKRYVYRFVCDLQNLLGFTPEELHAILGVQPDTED
The procedure, abridged: as §1

The target in experiment [16] is T10, SPDEF (Homo sapiens, UniProt O95238 1-335).
T10 sequence: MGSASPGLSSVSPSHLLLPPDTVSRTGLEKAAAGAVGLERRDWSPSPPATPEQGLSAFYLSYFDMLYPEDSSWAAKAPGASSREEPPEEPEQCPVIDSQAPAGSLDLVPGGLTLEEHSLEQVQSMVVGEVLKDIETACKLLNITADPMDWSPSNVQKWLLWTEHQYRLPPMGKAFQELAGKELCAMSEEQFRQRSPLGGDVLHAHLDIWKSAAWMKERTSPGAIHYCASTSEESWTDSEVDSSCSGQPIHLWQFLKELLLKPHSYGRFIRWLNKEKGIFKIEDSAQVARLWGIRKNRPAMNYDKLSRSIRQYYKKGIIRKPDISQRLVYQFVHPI
The procedure, abridged: as §1

Experiment [17] deals with T11, ETV7 (Homo sapiens, UniProt Q9Y603 1-341).
T11 sequence: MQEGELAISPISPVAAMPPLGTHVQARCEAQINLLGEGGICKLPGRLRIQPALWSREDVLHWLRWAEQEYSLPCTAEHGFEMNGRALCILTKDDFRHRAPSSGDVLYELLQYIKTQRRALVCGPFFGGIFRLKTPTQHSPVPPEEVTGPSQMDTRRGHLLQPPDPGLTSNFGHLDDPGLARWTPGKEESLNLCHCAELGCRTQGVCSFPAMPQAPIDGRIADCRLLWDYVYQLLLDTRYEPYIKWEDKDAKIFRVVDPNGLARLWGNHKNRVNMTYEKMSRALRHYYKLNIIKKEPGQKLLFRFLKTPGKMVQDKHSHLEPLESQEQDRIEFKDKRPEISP
The procedure, abridged:
as §1

Experiment [18] has as its target T12, ETV3 (Homo sapiens, UniProt P41162-2 1-143).
T12 sequence: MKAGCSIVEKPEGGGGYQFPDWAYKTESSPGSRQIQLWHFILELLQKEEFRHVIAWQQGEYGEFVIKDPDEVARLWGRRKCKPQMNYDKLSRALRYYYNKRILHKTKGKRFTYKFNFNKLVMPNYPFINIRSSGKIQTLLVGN
An outline of the steps:
as §1

For experiment [19], the target named is ETV6 (Homo sapiens, UniProt P41212 1-452). An outline of the steps:
as §1

Sequence of ELF4 (Q99607 whole entry): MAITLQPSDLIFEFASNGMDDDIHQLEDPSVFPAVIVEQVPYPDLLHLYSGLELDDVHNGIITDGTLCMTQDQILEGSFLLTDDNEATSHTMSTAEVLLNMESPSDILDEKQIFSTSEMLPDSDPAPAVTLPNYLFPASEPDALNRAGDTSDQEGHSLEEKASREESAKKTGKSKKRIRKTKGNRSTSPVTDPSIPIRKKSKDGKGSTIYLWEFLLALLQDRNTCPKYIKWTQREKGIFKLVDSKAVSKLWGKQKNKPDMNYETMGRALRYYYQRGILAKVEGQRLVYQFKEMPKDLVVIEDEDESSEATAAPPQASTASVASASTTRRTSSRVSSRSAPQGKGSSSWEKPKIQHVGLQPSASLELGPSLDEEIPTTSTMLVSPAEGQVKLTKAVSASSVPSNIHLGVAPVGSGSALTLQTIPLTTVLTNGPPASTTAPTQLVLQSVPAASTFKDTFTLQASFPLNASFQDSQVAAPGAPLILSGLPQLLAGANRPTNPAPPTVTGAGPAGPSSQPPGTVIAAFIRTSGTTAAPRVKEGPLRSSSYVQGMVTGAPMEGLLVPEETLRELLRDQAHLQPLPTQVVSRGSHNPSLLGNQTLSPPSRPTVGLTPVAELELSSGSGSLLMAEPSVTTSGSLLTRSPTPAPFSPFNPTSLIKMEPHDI
Sequence of ELF1 (P32519 whole entry): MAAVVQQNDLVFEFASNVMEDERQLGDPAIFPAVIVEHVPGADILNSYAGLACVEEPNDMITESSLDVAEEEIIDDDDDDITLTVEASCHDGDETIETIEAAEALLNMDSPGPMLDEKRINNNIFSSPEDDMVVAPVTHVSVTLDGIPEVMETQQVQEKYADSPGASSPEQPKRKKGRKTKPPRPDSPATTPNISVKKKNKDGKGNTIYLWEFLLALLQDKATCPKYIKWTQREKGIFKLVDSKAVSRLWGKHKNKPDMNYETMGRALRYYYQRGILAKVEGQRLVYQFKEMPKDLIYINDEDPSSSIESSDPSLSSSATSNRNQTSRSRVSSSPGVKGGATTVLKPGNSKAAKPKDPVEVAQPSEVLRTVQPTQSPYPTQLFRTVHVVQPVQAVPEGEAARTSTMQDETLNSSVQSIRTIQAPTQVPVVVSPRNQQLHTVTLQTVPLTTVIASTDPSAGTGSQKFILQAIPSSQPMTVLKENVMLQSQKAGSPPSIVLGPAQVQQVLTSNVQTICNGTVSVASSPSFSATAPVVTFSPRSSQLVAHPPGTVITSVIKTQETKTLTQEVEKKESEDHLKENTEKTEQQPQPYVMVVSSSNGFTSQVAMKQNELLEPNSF
Sequence of SPIB (Q01892 whole entry): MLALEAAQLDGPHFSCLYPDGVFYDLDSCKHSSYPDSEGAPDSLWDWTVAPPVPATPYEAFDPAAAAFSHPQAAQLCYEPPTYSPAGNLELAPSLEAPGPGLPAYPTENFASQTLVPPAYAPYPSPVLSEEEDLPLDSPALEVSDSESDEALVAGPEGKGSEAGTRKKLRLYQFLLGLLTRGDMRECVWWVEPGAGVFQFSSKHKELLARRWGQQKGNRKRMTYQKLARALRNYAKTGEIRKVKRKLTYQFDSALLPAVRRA
Sequence of ETV5 (P41161 whole entry): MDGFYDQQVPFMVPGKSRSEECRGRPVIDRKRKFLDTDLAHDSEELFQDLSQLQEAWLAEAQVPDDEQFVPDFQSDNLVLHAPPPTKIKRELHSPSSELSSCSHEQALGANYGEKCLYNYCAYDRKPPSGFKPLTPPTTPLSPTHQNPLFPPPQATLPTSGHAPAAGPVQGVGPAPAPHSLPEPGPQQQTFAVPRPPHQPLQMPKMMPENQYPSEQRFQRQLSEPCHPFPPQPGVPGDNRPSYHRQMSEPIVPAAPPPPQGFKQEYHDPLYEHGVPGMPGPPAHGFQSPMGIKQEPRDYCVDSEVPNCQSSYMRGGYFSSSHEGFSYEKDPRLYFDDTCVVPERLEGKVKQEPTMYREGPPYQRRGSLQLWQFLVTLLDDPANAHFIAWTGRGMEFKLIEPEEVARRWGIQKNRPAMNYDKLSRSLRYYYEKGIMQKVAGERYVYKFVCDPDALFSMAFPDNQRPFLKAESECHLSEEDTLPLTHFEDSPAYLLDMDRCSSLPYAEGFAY
Sequence of ETV1 (P50549 whole entry): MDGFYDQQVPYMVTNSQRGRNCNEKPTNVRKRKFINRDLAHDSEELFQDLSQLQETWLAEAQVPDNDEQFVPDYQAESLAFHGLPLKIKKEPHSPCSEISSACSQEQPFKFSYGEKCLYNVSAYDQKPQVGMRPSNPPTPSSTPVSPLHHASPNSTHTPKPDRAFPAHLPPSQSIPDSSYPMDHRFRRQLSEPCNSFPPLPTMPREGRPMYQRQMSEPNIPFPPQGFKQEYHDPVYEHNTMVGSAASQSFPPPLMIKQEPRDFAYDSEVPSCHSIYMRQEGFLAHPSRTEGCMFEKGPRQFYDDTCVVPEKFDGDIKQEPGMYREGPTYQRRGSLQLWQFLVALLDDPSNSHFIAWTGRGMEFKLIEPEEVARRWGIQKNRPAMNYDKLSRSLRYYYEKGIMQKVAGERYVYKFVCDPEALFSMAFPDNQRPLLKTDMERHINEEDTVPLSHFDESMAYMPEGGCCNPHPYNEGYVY
Sequence of ETV6 (P41212 whole entry): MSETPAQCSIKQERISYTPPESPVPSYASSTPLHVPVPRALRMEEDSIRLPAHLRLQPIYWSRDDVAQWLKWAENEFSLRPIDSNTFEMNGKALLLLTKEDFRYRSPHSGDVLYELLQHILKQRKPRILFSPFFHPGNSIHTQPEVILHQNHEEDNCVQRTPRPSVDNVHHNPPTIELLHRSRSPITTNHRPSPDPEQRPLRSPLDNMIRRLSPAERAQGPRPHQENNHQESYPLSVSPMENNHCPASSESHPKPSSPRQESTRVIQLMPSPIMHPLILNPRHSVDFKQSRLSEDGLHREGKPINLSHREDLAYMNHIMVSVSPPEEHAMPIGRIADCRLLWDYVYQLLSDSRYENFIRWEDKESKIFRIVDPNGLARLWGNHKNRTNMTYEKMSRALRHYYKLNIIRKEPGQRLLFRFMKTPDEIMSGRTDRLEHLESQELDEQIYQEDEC

With TGCGCC, the binding signal in [1] was 1.21 fold enrichment (6-mer frequency, TF over GST control); in [2], 1.19 fold enrichment (6-mer frequency, TF over GST control); in experiment [3], 1.2 fold enrichment (6-mer frequency, TF over GST control); in experiment [4], 1.14 fold enrichment (6-mer frequency, TF over GST control); in experiment [5] it was 1.08 fold enrichment (6-mer frequency, TF over GST control); in experiment [6], 1.22 fold enrichment (6-mer frequency, TF over GST control). Further, the binding signal in [7] was 1.27 fold enrichment (6-mer frequency, TF over GST control); in experiment [8], 1.16 fold enrichment (6-mer frequency, TF over GST control); in experiment [9], 1.04 fold enrichment (6-mer frequency, TF over GST control); in experiment [10] it was 1.19 fold enrichment (6-mer frequency, TF over GST control); in experiment [11] it was 1.18 fold enrichment (6-mer frequency, TF over GST control); in experiment [12], 1.23 fold enrichment (6-mer frequency, TF over GST control). Besides, the binding signal in [13] is 1.12 fold enrichment (6-mer frequency, TF over GST control); in [14] it was 1.27 fold enrichment (6-mer frequency, TF over GST control); in experiment [15], 1.14 fold enrichment (6-mer frequency, TF over GST control); in [16], 1.07 fold enrichment (6-mer frequency, TF over GST control); in experiment [17] it was 1.09 fold enrichment (6-mer frequency, TF over GST control); in experiment [18] it was 1.15 fold enrichment (6-mer frequency, TF over GST control). Further, the binding signal in experiment [19] was 1.27 fold enrichment (6-mer frequency, TF over GST control).

(Values after PMC7862700, “An all-to-all approach to the identification of sequence-specific readers for epigenetic DNA modifications on cytosine”.)
